Experimental data reported in PubChem BioAssay (NCATS).
“And” between values parts separate entries of the source, which are not always exact repeats. Equal values may be shown once. Records with an inconclusive call do not appear. The source made the active and inactive calls. Unless noted, the call rests on the fitted dose curve; in most records, active means well fitted curve in the direction sought with a large enough effect; inconclusive means small, poorly fitted or top-dose-only effect, or another doubt; inactive means no such curve, though single readings can be large; an effect the other way counts as inactive or inconclusive.

What was measured:
[1] = Cellular Toxicity (caspase-3) HepG2 (AID 654); further: potency means the concentration at half of the fitted maximal effect;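 on caspase-3 activation: cells exposed to compound for 16 hours before reading; 0% = DMSO alone and 100% = caspase signal from 100 µM tamoxifen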
Outline: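 Luminescent Caspase-Glo 3/7 readout after 16 hr compound exposure of human hepatocellular carcinoma HepG2 cells at 37 °C; qHTS concentration-response, normalized DMSO = 0%, 100 uM tamoxifen = 100%; AC50 by standard Hill equation.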

[2] = Cellular Toxicity (caspase-3) Jurkat (AID 655);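 further: cells exposed to compound for 16 h at 37 °C before reading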
Outline: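 Caspase 3/7 activation is scored as increased luminescence in Jurkat cells cultured with compound for 16 hours in complete medium. AC50 values come from Hill fits of qHTS concentration-response data normalized to DMSO and 100 uM tamoxifen controls.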

[3] = Cellular Toxicity (caspase-3) HUV-EC-C (AID 656)
Outline: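 Read-out: luminescence proportional to caspase 3/7 activity, measured 20 min after adding Caspase-Glo 3/7 reagent. Cells (HUV-EC-C) had received compound for 16 hr at 37°C. Increases relative to DMSO and 100 uM tamoxifen gave concentration-response AC50 values.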

[4] = Cellular Toxicity (caspase-3) SHSY5Y (AID 657); further: potency means the concentration at half of the fitted maximal effect
Outline: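 Cells plated and incubated 5 h at 37 °C, dosed over a concentration range, incubated 16 h, then given Caspase-Glo 3/7 reagent for 1 h at room temperature before luminescence reading. Staurosporine (10 uM) defined full stimulation.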

[5] = Cellular Toxicity (caspase-3) BJ (AID 658); details: Potency: caspase-3 activation; further: potency means the concentration at half of the fitted maximal effect;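 on caspase-3 activation: 0% = DMSO basal and 100% = 10 µM staurosporine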
Outline: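 Plated BJ cells (1000/well) rested 5 hr, received compound for 16 hr at 37 °C, then Caspase-Glo 3/7 reagent for 1 hr at room temperature before luminescence reading.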

[6] = Cellular Toxicity (caspase-3) MRC-5 (AID 659); details: Potency: caspase-3 activation; further: potency means the concentration at half of the fitted maximal effect;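 on caspase-3 activation: 0% = DMSO basal and 100% = 10 µM staurosporine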
Outline: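 Apoptosis readout in MRC-5 cells: luciferase light generated after caspase 3/7 cleaves a peptide-aminoluciferin substrate, measured post 16 hr compound incubation at 37 °C.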

[7] = Cellular Toxicity (caspase-3) Mesangial (AID 660); details: Potency: caspase-3 activation;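 further: cells exposed to compound for 16 h before the caspase read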; further: potency means the concentration at half of the fitted maximal effect
Outline: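 Luminescent Caspase-Glo 3/7 readout (aminoluciferin substrate cleavage, 20 min RT) after 16 h compound exposure at 37 °C of normal human mesangial cells. Signal increase normalized between DMSO basal and 100 uM tamoxifen; Hill-equation AC50.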

[8] = Cellular Toxicity (caspase-3) SK-N-SH (AID 661); further: potency means the concentration at half of the fitted maximal effect;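 on caspase-3 activation: 0% = DMSO basal and 100% = 10 µM staurosporine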
Outline: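 Luminescent Caspase-Glo 3/7 read-out after 16 hr compound exposure of SK-N-SH neuroblastoma cells at 37 °C. Signal increase normalized to DMSO (basal) and 10 uM staurosporine (100%); AC50 from Hill equation fits of qHTS concentration-response data.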

[9] = Cellular Toxicity (caspase-3) H-4-II-E (AID 663); details: H-4-II-E rat hepatoma, scaled: DMSO 0%, 100 µM tamoxifen 100%; at 92.2 µM (top of the series);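 further: cells exposed to compound for 16 hr before readout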
Outline: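 Caspase 3/7 activation measured in H-4-II-E cells in complete culture medium after 16 hr treatment at 37 °C, using luciferase-coupled substrate readout; AC50 values come from Hill-equation fits of normalized concentration-response data.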

[10] = Cellular Toxicity (caspase-3) Hek293 (AID 664); details: HEK293 caspase-3 activation, DMSO = 0%, 100 µM tamoxifen = 100%; at 92.2 µM (top of the series);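 further: cells exposed to compound for 16 h at 37 °C before readout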
Outline: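 Luminescent Caspase-Glo 3/7 readout (aminoluciferin release) in HEK293 cells after 16 h compound treatment, 37 °C. Normalization: DMSO = basal, 100 uM tamoxifen = 100% stimulation. Concentration-response fitted with standard Hill equation for AC50.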

[11] = Cellular Toxicity (caspase-3) Renal Proximal Tubule (AID 667); details: Potency: caspase-3 activation;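 further: cells exposed to compound for 16 hours at 37 °C before detection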; further: potency means the concentration at half of the fitted maximal effect;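 on caspase-3 activation: 0% = DMSO basal and 100% = 10 µM staurosporine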
Outline: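 In qHTS format, rat primary proximal tubule cells seeded at 1000 per well are exposed to compounds for 16 hours at 37 °C. An increase in Caspase-Glo 3/7 luminescence indicates caspase activation.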

[12] = molecular target: Cytochrome P450 2C9 (Homo sapiens) (UniProt P11712); assay: qHTS Assay for Inhibitors and Substrates of Cytochrome P450 2C9 (AID 883); further: on the % scale 0 is the no-effect control and ±100 the full control effect; nearly all actives have a fitted effect of over 60% in size
Outline: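 A luminogenic readout tracked human CYP2C9 (10nM) converting deoxyluciferin (100uM, at KM) in 25mM KPO4 during 60 min at 37C with regenerated NADPH. Values normalized to 57uM sulphaphenazole as complete inhibition.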

[13] = molecular target: Cytochrome P450 3A4 (Homo sapiens) (UniProt P08684); assay: qHTS Assay for Inhibitors and Substrates of Cytochrome P450 3A4 (AID 884); further: on the % scale 0 is the no-effect control and ±100 the full control effect; nearly all actives have a fitted effect of over 50% in size
Outline: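 Luminescent readout of luciferin produced by CYP3A4 (20 nM) dealkylation of Luciferin-PPXE, 25 uM (its KM). NADPH-driven reaction ran 60 min at RT after 10 min compound preincubation; data scaled to 57 uM ketoconazole as 100% inhibition.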

[14] = Confirmation and Secondary Assay for Modulators of Hemoglobin Beta Chain Splicing at IVS2 654 locus (AID 910);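 further: per-well total GFP intensity by laser scanning cytometry after 2-day treatment; % of control where 0% means no effect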
Outline: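 HeLa cells stably carrying EGFP interrupted by mutant beta-globin IVS2-654 intron (CMV-driven) were treated with compound for 2 days at 37C; corrected splicing was scored as total peak GFP intensity per well (488 nm excitation, 500-520 nm emission).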

[15] = qHTS Assay for Identification of Small Molecule Agonists for Hypoxia Response Element Signaling Pathway (AID 914; active means well fitted activation curve with a large enough effect in the signal ratio, with a control signal flat, not every such curve was filed as active; the % refers to the signal ratio; further: % of control where 0% means no effect); details: ME-180 (cervical carcinoma) HRE-bla reporter, beta-lactamase ratio, CoCl2, 17 h; hits give high values
Outline: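 A beta-lactamase reporter under hypoxia response element control in ME-180 cells served as the system. Compound titrations plus EC50 CoCl2 ran 17 h at 37 degrees Celsius; AC50 values were fitted from %Activity.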

[16] = molecular target: Cytochrome P450 3A4 (Homo sapiens) (UniProt P08684); assay: qHTS Assay for Activators of Cytochrome P450 3A4 (AID 885); further: nearly all actives have a fitted effect of over 65% in size
Outline: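 Activators are scored by enhanced luminescence from CYP3A4 conversion of luciferin-PPXE (25uM, equal to KM) to luciferin, after 60 min at RT with an NADPH-regenerating system.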

[17] = molecular target: Guanine nucleotide-binding protein G(i) subunit alpha-1 (Homo sapiens) (UniProt P63096); assay: qHTS Assay for Inhibitors of RGS12 GoLoco Motif Activity (Green Fluorophore) (AID 879);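 further: 0% = labeled peptide with Gαi1 and full inhibition = labeled peptide alone without protein; negative values mean loss of peptide binding seen as reduced polarization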
Outline: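 A drop in FITC polarization marked displacement of the FITC-tagged RGS12 GoLoco peptide (10 nM) from Gαi1 (50 nM). Compounds were incubated 10 min at room temperature in Tris pH 7.5 buffer containing 150 mM NaCl, 0.1 mM GDP and 0.05% NP40; unlabeled peptide titration served as control.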

[18] = qHTS Assay for Identification of Small Molecule Antagonists for NFkB Signaling Pathway (AID 895; active means well fitted inhibition curve with a large enough effect in the signal ratio, with a control signal flat, not every such curve was filed as active; the % refers to the signal ratio; further: on the % scale 0 is the no-effect control and ±100 the full control effect)
Outline: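 NFkB-bla ME-180 cervical carcinoma cells with beta-lactamase reporter under NFkB response element; compounds added, then TNF alpha at 10 pM final (EC50), 5 h at 37 C. LiveBLAzer substrate 2 h, room temperature; emission 460/530 nm at 405 nm excitation.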

Sequence of Cytochrome P450 3A4 (Homo sapiens) (P08684 whole entry, looked up): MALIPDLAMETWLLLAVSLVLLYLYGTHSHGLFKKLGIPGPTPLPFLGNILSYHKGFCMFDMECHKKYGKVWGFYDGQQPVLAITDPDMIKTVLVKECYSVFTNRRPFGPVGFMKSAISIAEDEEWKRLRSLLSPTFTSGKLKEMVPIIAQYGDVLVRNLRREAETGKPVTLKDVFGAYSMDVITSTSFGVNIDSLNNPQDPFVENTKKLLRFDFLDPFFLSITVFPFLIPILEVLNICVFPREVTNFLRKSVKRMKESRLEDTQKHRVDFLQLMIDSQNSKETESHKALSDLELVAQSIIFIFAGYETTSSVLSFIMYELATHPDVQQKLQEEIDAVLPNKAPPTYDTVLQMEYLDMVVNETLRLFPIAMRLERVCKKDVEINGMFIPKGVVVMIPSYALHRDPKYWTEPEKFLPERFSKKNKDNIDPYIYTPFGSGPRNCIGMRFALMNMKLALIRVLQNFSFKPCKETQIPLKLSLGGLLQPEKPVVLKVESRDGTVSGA
Sequence of Cytochrome P450 2C9 (Homo sapiens) (P11712 whole entry, looked up): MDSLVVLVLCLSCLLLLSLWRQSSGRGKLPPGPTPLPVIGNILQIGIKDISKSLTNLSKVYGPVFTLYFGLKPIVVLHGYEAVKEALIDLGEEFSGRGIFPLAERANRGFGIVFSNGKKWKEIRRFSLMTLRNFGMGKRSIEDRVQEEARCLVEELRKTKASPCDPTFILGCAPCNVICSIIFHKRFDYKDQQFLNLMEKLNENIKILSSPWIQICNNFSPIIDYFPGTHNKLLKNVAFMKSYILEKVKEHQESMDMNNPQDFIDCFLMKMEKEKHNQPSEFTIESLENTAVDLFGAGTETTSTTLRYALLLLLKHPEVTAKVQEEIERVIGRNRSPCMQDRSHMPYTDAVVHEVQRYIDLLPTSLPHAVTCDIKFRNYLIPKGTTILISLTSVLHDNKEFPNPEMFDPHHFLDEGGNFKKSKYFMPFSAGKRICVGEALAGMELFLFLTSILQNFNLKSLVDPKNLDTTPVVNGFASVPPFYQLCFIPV
Sequence of Guanine nucleotide-binding protein G(i) subunit alpha-1 (Homo sapiens) (P63096 whole entry, looked up): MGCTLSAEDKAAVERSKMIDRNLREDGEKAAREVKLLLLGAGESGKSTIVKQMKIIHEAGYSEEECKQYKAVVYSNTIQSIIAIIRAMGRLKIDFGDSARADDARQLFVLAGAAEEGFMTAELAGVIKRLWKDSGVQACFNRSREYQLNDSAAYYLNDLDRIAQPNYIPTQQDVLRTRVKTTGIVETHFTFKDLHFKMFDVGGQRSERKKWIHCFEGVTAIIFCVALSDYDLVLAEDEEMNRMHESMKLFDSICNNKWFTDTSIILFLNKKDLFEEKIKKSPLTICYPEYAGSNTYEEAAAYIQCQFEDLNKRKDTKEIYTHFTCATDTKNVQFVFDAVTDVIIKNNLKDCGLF

Cc1noc(NS(=O)(=O)c2ccc(N)cc2)c1C
inactive: Potency [1] | outcome [2] | outcome [3] | Potency [4] | Potency [5] | Potency [6] | Potency [7] | Potency [8] | caspase-3 activation [9] 0.00688% | caspase-3 activation [10] -1.11% | Potency [11] | outcome [12] | outcome [13] | Potency [14] | activation [15] -20.7% and -0.198%

COc1ccccc1OCC(O)COC(N)=O (stereo unspecified)
inactive: outcome [13] | Potency [14]

COC(=O)Nc1nc2ccc(C(=O)c3ccccc3)cc2[nH]1
inactive: outcome [12] | outcome [13] | Potency [14]

NNC(=O)c1ccncc1
inactive: Potency [1] | outcome [2] | outcome [3] | Potency [4] | Potency [5] | Potency [6] | Potency [7] | Potency [8] | caspase-3 activation [9] 0.877% | caspase-3 activation [10] 0.113% | Potency [11] | outcome [16] | Potency [14]

NS(=O)(=O)c1cc2c(cc1Cl)NC(C(Cl)Cl)NS2(=O)=O (stereo unspecified)
inactive: outcome [13] | Potency [14]

Cc1ccnc2c1NC(=O)c1cccnc1N2C1CC1
inactive: Potency [1] | outcome [2] | outcome [3] | Potency [4] | Potency [5] | Potency [6] | Potency [7] | Potency [8] | caspase-3 activation [9] 0.892% | caspase-3 activation [10] -0.521% | Potency [11] | outcome [13]

CC(=O)Oc1ccccc1C(=O)Nc1ncc([N+](=O)[O-])s1
inactive: Potency [1] | outcome [2] | outcome [3] | Potency [4] | Potency [5] | Potency [6] | Potency [7] | Potency [8] | caspase-3 activation [9] -3.94% | caspase-3 activation [10] -8.75%

Cc1cc(NS(=O)(=O)c2ccc(N)cc2)no1
inactive: Potency [1] | outcome [2] | outcome [3] | Potency [4] | Potency [5] | Potency [6] | Potency [7] | Potency [8] | caspase-3 activation [9] 0.0786% | caspase-3 activation [10] 1.7% | Potency [11] | Potency [14]

N[C@@H](Cc1ccc(O)c(O)c1)C(=O)O
inactive: outcome [17] | Potency [18]

CN(C)c1ccc(C(=C2C=CC(=[N+](C)C)C=C2)c2ccc(N(C)C)cc2)cc1
active: Potency [1] 31.6 µM | Potency [4] 3.16 µM | Potency [5] 15.8 µM | Potency [6] 6.31 µM | Potency [7] 31.6 µM | Potency [8] 10 µM | caspase-3 activation [9] 85.6% | Potency [11] 31.6 µM
inactive: outcome [16] | Potency [14]
